The whole screen tested about 340,000 compounds, of which about 3,400 (1%) were called active. This excerpt belongs to a sample that is enriched for actives. Unmarked numbers belong to inactive results.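 The calls were made as follows: active = inhibition above the mean over all tested compounds plus 3 SD (cut at about 4.2% in these data); inactive = the rest.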
Target: Nuclear receptor subfamily 0 group B member 1 (Homo sapiens) (UniProt P51843)
Assay: DAX1 (NR0B1) inhibitors, primary screen, cell-based, HEK293, Gal4-DAX1, luciferase luminescence (AID 504766);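 also: 0% = DAX1-transfected cells with DMSO and 100% = empty-vector control cells with DMSO; inhibition shows as a rise in luminescence from relieved DAX1 repression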
Conditions: HEK293 Gal4-DAX1 luciferase reporter, at 6.75 µM, hits give high values

Sequence of Nuclear receptor subfamily 0 group B member 1 (Homo sapiens) (P51843 207-470 limits assumed): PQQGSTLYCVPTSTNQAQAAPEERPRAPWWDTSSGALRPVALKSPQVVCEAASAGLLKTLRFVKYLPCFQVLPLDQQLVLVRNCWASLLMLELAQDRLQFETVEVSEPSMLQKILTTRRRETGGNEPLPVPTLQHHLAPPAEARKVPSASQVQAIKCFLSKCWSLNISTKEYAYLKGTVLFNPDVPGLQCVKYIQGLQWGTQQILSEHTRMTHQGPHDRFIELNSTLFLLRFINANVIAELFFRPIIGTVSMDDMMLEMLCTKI

Row | Structure (SMILES) | inhibition
1 | COC(=O)C1=C(c2ccc3ccccc3c2)C[C@@H]2CC[C@H]1N2C(=O)NCCO | -0.02%
2 | CN(C)c1nc(N(C)C)nc(N(C#N)CCCl)n1 | -0.78%
3 | CC/C(=N\NC(=O)c1ccccc1O)c1c(O)n(Cc2ccccc2)c(=O)[nH]c1=O | 4.6% (active)
4 | COC(=O)C1=C(c2ccc(F)cc2F)C[C@@H]2CC[C@H]1N2C(=O)NC1CC1 | 1.3%
5 | O=C(N/N=C/c1c(O)n(Cc2ccccc2)c(=O)[nH]c1=O)c1ccccc1 | 0.57%
6 | C[C@]12CC[C@H](O)CC1=C([N+](=O)[O-])CC1C2CC[C@@]2(C)C1CC[C@@H]2O (stereo not given in full) | 0.51%
7 | CC(C(=O)Nc1ccc(Cl)cc1Cl)N1CC=C(c2ccccc2)CC1 (stereo not given) | 0.95%
8 | CC(=CCOc1ccc2ccc(=O)oc2c1)C1=CC(=O)C(C)(C)O1 | -1.41%
9 | Cc1ccc(OC(=O)N(C)C[C@@H]2OCc3cnnn3CCCC(=O)N([C@H](C)CO)C[C@@H]2C)cc1 | 1.2%
10 | N=c1ccccn1Cc1ccccc1 | 4.71% (active)
11 | Cc1nc2ccccn2c1P(=S)(N1CCCCC1)N1CCCCC1 | -0.88%
12 | COc1cc2nc(N3CCN(C(=O)[C@@H]4CCCO4)CC3)nc(N)c2cc1OC | -1.49%
13 | O=C(NCC1=C(c2ccc3ccccc3c2)C[C@@H]2CC[C@H]1N2Cc1ccco1)c1cccs1 | 0.9%
14 | CCC(=NCc1ccco1)c1c(O)n(Cc2ccccc2)c(=O)[nH]c1=O | -0.6%
15 | CN1CCc2cc3c(cc2[C@H]1[C@@H]1OC(=O)c2c1ccc1c2OCO1)OCO3 | 1.17%
16 | COc1ccc(-c2nn(CCC#N)cc2C(=O)O)cc1 | 0.78%
17 | C=Cn1ccnc1P(=S)(c1cc(N(CC)CC)ns1)c1nccn1C=C | 0.78%
18 | O=C(c1cc(S(=O)(=O)N2CCOCC2)ccc1F)N1CCC2(CC1)OCCO2 | 0.34%
19 | O=C(CCC(=O)N1C[C@H]2C[C@@H](C1)c1cccc(=O)n1C2)NCc1ccccc1C(F)(F)F | 0.36%
20 | CC(=O)OC1C2(CC3N4C(=O)C5(CO)SSC4(CC31O)C(=O)N5C)OC(C)C(C)(C)C2=O (stereo not given) | -6.61%
21 | O=C1NC(=O)C(CCOc2ccccc2)(CCc2ccccc2)C(=O)N1 | -0.23%
22 | Cc1cccc(NC(=O)N2CC3CC(C2)c2cccc(=O)n2C3)c1 (stereo not given) | -0.11%
23 | O=C(c1ccccc1[N+](=O)[O-])N1CCC2(CC1)OCCO2 | 5.98% (active)
24 | CCC(C)n1c(O)c(/C=N/Nc2nc3c(c(=O)n(C)c(=O)n3C)n2C)c(=O)[nH]c1=S (stereo not given) | 4.71% (active)
25 | O=C(c1cc(-c2ccncc2)nc2ccccc12)N1CCC2(CC1)OCCO2 | 1.03%
26 | Fc1ccc(C2N3CCCN23)cc1 (stereo not given) | 6.8% (active)
27 | CN(C)CC1CCCCC1OC(=O)c1ccc(Cl)c(Cl)c1 (stereo not given) | 1.17%
28 | CNCC(O)c1cc(F)c(OCc2ccccc2)c(OCc2ccccc2)c1F (stereo not given) | -0.1%
29 | COC(=O)C1=C(c2cccc(OCc3ccccc3)c2)C[C@@H]2CC[C@H]1N2C(=O)NCc1ccc(Br)cc1 | -1.05%
30 | CC1C(=O)OC2CCN3CC=C(COC(=O)C(C)(O)C1(C)O)C23 (stereo not given) | 6.45% (active)

— PubChem BioAssay AID504766 (The Scripps Research Institute Molecular Screening Center, 2011)
